This is part of a sample that, as a whole, favours compounds with a hit. Of some 83,000 tested, about 20% had one in any assay.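 Treatment: one concentration, 48 hours, 96-well format. Scoring: percent growth, with anything below 10 considered active.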 A number with no mark means an inactive call. Active and inactive are the calls of the source.

The values below come from PubChem BioAssay (NCI).

Test systems include RPMI-8226 leukemia; OVCAR-8 ovarian; OVCAR-5 ovarian; OVCAR-4 ovarian; SK-OV-3 ovarian; IGROV1 ovarian; OVCAR-3 ovarian; HS 578T breast; NCI/ADR-RES ovarian; T-47D breast; BT-549 breast; MDA-MB-435 melanoma; SW-620 colon; MCF7 breast; HCT-116 colon; HCC-2998 colon; KM12 colon.
Common to all, as to assay: NCI-60 one-dose screen, 48 h (100 = growth as untreated, 0 = no growth, -100 = all killed)
Holding throughout (settings): 10 µM unless noted

On to `Nc1ccc2c(c1)/C(=N/O)c1cc([N+](=O)[O-])ccc1-2`, for which the growth with RPMI-8226 leukemia is 58.9%; with OVCAR-8 ovarian, 87%; in the test with OVCAR-5 ovarian it was 102%; in the test with OVCAR-4 ovarian it was 84%; in the test with SK-OV-3 ovarian, 81.6%; in the test on IGROV1 ovarian, 57%. In addition, the growth was 63.8% in the test on OVCAR-3 ovarian; 77.2% in the test on HS 578T breast; 109% in the test on NCI/ADR-RES ovarian; 93% with T-47D breast; 50.8% in the test with BT-549 breast; 50.9% in the test with MDA-MB-435 melanoma. Further, the growth with SW-620 colon was 13.1%; in the test on MCF7 breast, 81.8%; in the test on HCT-116 colon it was 47.3%; with HCC-2998 colon, 103%; in the test on KM12 colon it was 64.8%.

Turning to `Nc1nc(SCC2(CCl)COC2)c2[nH]cnc2n1`, the growth is 96.4% in the test with RPMI-8226 leukemia; 95.8% with OVCAR-8 ovarian; 100% with OVCAR-5 ovarian; 86.8% in the test on OVCAR-4 ovarian; 92.9% with SK-OV-3 ovarian; 101% with IGROV1 ovarian. The growth in the test on OVCAR-3 ovarian was 109%; in the test with HS 578T breast it was 89.4%; with NCI/ADR-RES ovarian, 109%; in the test on T-47D breast, 100%; with BT-549 breast, 91.2%; in the test on MDA-MB-435 melanoma, 107%. The growth in the test on SW-620 colon is 99.8%; in the test with MCF7 breast, 86.4%; with HCT-116 colon, 105%; with HCC-2998 colon, 97.7%; with KM12 colon, 108%.

In the case of `Cc1ccc2c(c1)O/C(=C\c1ccc([N+](=O)[O-])o1)C2=O`, the growth is -34.4% (active) in the test on RPMI-8226 leukemia; -4.7% (active) in the test on OVCAR-8 ovarian; 71.6% in the test with OVCAR-5 ovarian; 5.62% (active) with OVCAR-4 ovarian; 91.1% in the test on SK-OV-3 ovarian; -17.3% (active) in the test on IGROV1 ovarian. For the same compound, the growth with OVCAR-3 ovarian was -15% (active); in the test on HS 578T breast, 106%; with NCI/ADR-RES ovarian, 78.5%; with T-47D breast, 41.4%; in the test with BT-549 breast, 25.9%; with MDA-MB-435 melanoma it was -8.75% (active). Further, the growth in the test with SW-620 colon is -56.5% (active); in the test with MCF7 breast, 9.48% (active); with HCT-116 colon, -47.7% (active); in the test with HCC-2998 colon, 64.3%; in the test with KM12 colon, 86%.

For `COc1ccccc1[C@H]1c2[nH]c3ccccc3c2C[C@H]2C(=O)N(CCCCCCC(=O)NO)CC(=O)N12`, the growth was -1.71% (active) in the test on RPMI-8226 leukemia; 36.9% with OVCAR-8 ovarian; 26.4% in the test on OVCAR-5 ovarian; 58.1% in the test on OVCAR-4 ovarian; 61.7% in the test with SK-OV-3 ovarian; 41.1% in the test on IGROV1 ovarian. The growth in the test with OVCAR-3 ovarian was 48.2%; with HS 578T breast, 53.6%; in the test with NCI/ADR-RES ovarian it was 72.4%; with T-47D breast, 18.2%; in the test with BT-549 breast it was 67.8%; in the test on MDA-MB-435 melanoma, 45.4%. Moreover, the growth in the test with SW-620 colon was 15.6%; with MCF7 breast it was 37.7%; in the test with HCT-116 colon, 18.3%; in the test on HCC-2998 colon, 38.9%; in the test with KM12 colon it was 77.8%.

As to `O=C(C(=O)N1CCCCC1)c1ccc(OC2OC(CO)C(O)C(O)C2O)cc1` (stereo unspecified), the growth was 103% in the test with RPMI-8226 leukemia; 95.9% in the test with OVCAR-8 ovarian; 113% in the test on OVCAR-5 ovarian; 108% with OVCAR-4 ovarian; 105% in the test on SK-OV-3 ovarian; 86.7% with IGROV1 ovarian. The growth is 107% with OVCAR-3 ovarian; 110% in the test with HS 578T breast; 103% with NCI/ADR-RES ovarian; 99.6% with T-47D breast; 116% in the test on BT-549 breast; 107% in the test on MDA-MB-435 melanoma. Moreover, the growth was 109% with SW-620 colon; 94.3% in the test on MCF7 breast; 109% in the test with HCT-116 colon; 108% in the test on HCC-2998 colon; 115% in the test with KM12 colon.

Regarding `Cc1[nH]n(C(N)=S)c(=O)c1N=Nc1ccc(F)c(Cl)c1`, the growth with RPMI-8226 leukemia is 78.2%; in the test with OVCAR-8 ovarian, 91.2%; in the test with OVCAR-5 ovarian, 102%; with OVCAR-4 ovarian, 94.9%; in the test with SK-OV-3 ovarian, 280%; in the test on IGROV1 ovarian, 102%. Also, the growth was 88.3% with OVCAR-3 ovarian; 127% with HS 578T breast; 117% in the test with NCI/ADR-RES ovarian; 249% in the test on T-47D breast; 143% with BT-549 breast; 107% in the test on MDA-MB-435 melanoma. Also, the growth is 111% in the test on SW-620 colon; 103% with MCF7 breast; 95.5% in the test on HCT-116 colon; 95.7% in the test on HCC-2998 colon; 90% in the test with KM12 colon.

With `CN1C(=O)C(=Cc2cn(Cc3ccccc3)c3ccc(Br)cc23)C(=O)N(C)C1=O`, the growth in the test on RPMI-8226 leukemia is 92.6%; with OVCAR-8 ovarian, 97.9%; in the test on OVCAR-5 ovarian, 14%; with OVCAR-4 ovarian, 107%; in the test on SK-OV-3 ovarian, 90.4%; with IGROV1 ovarian, 97.3%. In addition, the growth with OVCAR-3 ovarian was 103%; with HS 578T breast, 113%; in the test with NCI/ADR-RES ovarian it was 96.9%; with T-47D breast, 83.7%; in the test with BT-549 breast, 102%; in the test with MDA-MB-435 melanoma, 102%. In addition, the growth was 108% with SW-620 colon; 87% with MCF7 breast; 101% in the test with HCT-116 colon; 107% with HCC-2998 colon; 102% with KM12 colon.

Turning to `CSc1nc2c(c(=O)n1C)C(c1ccccc1)C1=C(N2)/C(=C/c2ccccc2)CCC1` (stereo unspecified), the growth with RPMI-8226 leukemia was 39.5%; in the test on OVCAR-8 ovarian, 63.7%; with OVCAR-5 ovarian, 113%; in the test on OVCAR-4 ovarian, 68.3%; in the test with SK-OV-3 ovarian, 107%; in the test with IGROV1 ovarian, 47.2%. The growth is 52.8% in the test with OVCAR-3 ovarian; 61% with HS 578T breast; 38.3% with NCI/ADR-RES ovarian; 57% in the test with T-47D breast; 37.9% with BT-549 breast; 4.1% (active) with MDA-MB-435 melanoma. Also, the growth in the test with SW-620 colon was 47.1%; in the test on MCF7 breast, 56.7%; in the test on HCT-116 colon, 39.5%; in the test with HCC-2998 colon it was 71.4%; with KM12 colon, 71.4%.
